HEK cytotox – kills HEK 293 cells; HEK 293 viability, ATP luminescence (CellTiter-Glo), 48-72 h; Potency, µM (titrated, usually from 115 µM), most hits filed as inhibitors; 6.6% of 94,000 active; note: nearly all actives have a fitted effect of over 60% in size
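Luminescence from cellular ATP, measured with CellTiter-Glo, indicates HEK 293 viability. Cells plated at 250 cells/well are treated with compound for 48 or 72 hr at 37 degree Celsius before reagent addition.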
NPR1 antag – blocks ANP-stimulated signaling of human Npr1 receptor; P16066; Potency, µM (doses to about 46.3 µM), actives largely listed as inhibitors; AID 1347048; HEK293 hNpr1 GloSensor cGMP, ANP-stimulated luminescence; 1.6% of 76,000 active; calls by dose curve; note: nearly all actives have a fitted effect of over 60% in size
Target sequence (P16066 whole entry, looked up): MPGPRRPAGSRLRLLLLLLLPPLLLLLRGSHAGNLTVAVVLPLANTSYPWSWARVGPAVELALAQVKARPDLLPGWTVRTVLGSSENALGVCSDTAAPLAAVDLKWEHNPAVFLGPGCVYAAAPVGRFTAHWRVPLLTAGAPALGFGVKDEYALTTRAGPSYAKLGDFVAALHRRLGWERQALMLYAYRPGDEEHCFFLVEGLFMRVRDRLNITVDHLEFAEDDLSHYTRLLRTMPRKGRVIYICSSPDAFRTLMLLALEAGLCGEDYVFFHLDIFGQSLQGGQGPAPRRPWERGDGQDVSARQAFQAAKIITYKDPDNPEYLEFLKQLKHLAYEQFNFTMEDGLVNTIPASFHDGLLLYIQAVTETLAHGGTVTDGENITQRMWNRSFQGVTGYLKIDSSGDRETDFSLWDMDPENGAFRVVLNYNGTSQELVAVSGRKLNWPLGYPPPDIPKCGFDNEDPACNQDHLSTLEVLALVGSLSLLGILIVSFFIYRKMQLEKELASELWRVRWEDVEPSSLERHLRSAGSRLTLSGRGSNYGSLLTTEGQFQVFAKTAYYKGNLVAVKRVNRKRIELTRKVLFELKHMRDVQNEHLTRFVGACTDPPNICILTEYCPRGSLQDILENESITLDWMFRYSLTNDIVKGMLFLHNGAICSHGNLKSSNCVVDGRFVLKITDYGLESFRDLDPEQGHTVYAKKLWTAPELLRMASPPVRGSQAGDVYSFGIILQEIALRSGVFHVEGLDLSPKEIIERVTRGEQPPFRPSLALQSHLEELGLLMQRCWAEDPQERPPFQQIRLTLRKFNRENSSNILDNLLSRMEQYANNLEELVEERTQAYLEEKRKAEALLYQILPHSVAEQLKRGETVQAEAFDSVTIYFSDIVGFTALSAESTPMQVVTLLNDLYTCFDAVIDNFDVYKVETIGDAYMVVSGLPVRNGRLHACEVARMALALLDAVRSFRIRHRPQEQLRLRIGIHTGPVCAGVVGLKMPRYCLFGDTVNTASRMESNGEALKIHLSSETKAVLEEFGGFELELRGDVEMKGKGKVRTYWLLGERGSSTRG
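HEK293 cells stably expressing human Npr1 and cGMP GloSensor pGS-40F, loaded 2 h with 2% GloSensor reagent, given compound 30 min at room temperature. Luminescence read before and 20 min after 0.1 nM hNppA.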
Luciferase inh – Photinus pyralis luciferase inhibition. 2.5% of 76,000 active. Potency, µM (doses to about 115 µM), actives largely listed as inhibitors. AID 1347043. P08659. purified P. pyralis luciferase, luminescence, biochemical; note: nearly all actives have a fitted effect of over 65% in size
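Purified 10nM P. pyralis luciferase with 10uM D-luciferin and 10uM ATP in 50mM Tris acetate pH 7.5, 10mM Mg acetate, 0.01% Tween-20, 0.05% BSA. qHTS titration; luminescence read by CCD imager.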
3T3 cytotox – cytotoxic compounds in NIH 3T3 cells; 4.3% of 94,000 active; NIH 3T3 viability, CellTiter-Glo ATP luminescence, 48-72 h; Potency, µM (series often up to 96.7 µM), actives largely listed as inhibitors; note: nearly all actives have a fitted effect of over 55% in size
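Cells were seeded at 400 per well, treated with pin-transferred compound, and kept 48 or 72 hr at 37 °C before CellTiter-Glo addition and luminescence imaging of cellular ATP.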
GPT2 inhibitor – blocks human glutamate pyruvate transaminase 2 | Q8TD30 | 0.25% of 100,000 active | Potency, µM (highest dose often 57.7 µM), usual class: inhibitors | AID 1671188 | Recombinant GPT2, coupled pyruvate oxidase/HRP Amplex Red fluorescence; note: nearly all actives have a fitted effect of over 60% in size
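Fluorescence of coupled pyruvate oxidase/HRP/Amplex Red system (50uM Amplex, 30 min, dark) reports pyruvate formed by GPT2. Enzyme reaction: 10ng/uL GPT2, 2mM L-alanine, 250uM a-KG, 30 min room temperature, pH 7.5; 50uM AOA control.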
Large screens that a line does not name were inactive. This is a sample that favours compounds with a hit; in the whole collection about 10% have one here. Unless noted, calls come from the whole dose curve; as a rule, active = well fitted curve in the direction sought with a large enough effect; inconclusive = small, poorly fitted or top-dose-only effect, or another doubt; inactive = no such curve, though single readings can be large; an effect the other way counts as inactive or inconclusive.

COc1ccc(-c2ccc3c(c2)C(=O)N2CC[C@H](NC(=O)c4cccs4)[C@H]2C(=O)N3)cc1	Luciferase inh 25µM
Cc1nc(-c2ccccc2)n(CC(=O)Nc2ccc(F)c(Cl)c2)c(=O)c1CCO	HEK cytotox 39.8µM, 3T3 cytotox inconclusive
CN(Cc1nccn1C)C(=O)c1csc2nc(-c3ccc(C(F)(F)F)cc3)cn12	HEK cytotox 40µM, Luciferase inh 40µM, 3T3 cytotox inconclusive
CCOc1ccc2c(n1)CCN(C(=O)c1ccco1)C2	none
O=C1NC2(CCN(Cc3ccc(F)cc3)CC2)COc2ccccc21	HEK cytotox 63.1µM
COc1ccc(F)cc1-c1ccc(CN2CCC(NC(=O)c3ccc(C(F)(F)F)cc3)C2)cc1 (stereo unspecified)	HEK cytotox 20µM, 3T3 cytotox inconclusive (no result: NPR1 antag, Luciferase inh, GPT2 inhibitor)
O=C(NC1CCCCCC1)c1ccc2nc(-c3ccncc3)oc2c1	GPT2 inhibitor inconclusive (no result: NPR1 antag, Luciferase inh)
COc1ccc(-c2cn3cc(C(=O)NCCN4CCOCC4)nc3s2)cc1	none (no result: NPR1 antag, Luciferase inh)
COc1cccc(OCc2nc3c(n2Cc2ccccc2)C(=O)N(C)CCN3)c1	HEK cytotox inconclusive
CC(=O)N1CCCC(C(=O)N2CCC(N3Cc4cccn4C3=O)CC2)C1 (stereo unspecified)	none (no result: NPR1 antag, Luciferase inh)
CC(C)CN1C[C@@H](NC(=O)c2cccnc2)C[C@H]1CO	none
O=C1Nc2ccccc2CC12CCN(Cc1ccc(Cl)cc1)CC2	HEK cytotox 89.1µM, 3T3 cytotox inconclusive (no result: NPR1 antag, Luciferase inh)
Cc1noc(C)c1Cc1ccc(C(=O)NCCc2noc(-c3ccccc3)n2)o1	HEK cytotox inconclusive, 3T3 cytotox inconclusive (no result: NPR1 antag, Luciferase inh)
c1cc(-c2cc(-c3cn[nH]c3)c3cncn3c2)cc(N2CCOCC2)c1	HEK cytotox inconclusive, 3T3 cytotox 25µM
CC1=C[C@@H](CNC(=O)C(C)(C)C)[C@H](C(C)C)C[C@H]1CC(=O)N(C)Cc1cccnc1	HEK cytotox inconclusive, 3T3 cytotox inconclusive
CCN(CC)Cc1ccc2cc(COC(=O)Nc3ccc(C(=O)NO)cc3)ccc2c1	GPT2 inhibitor 15µM (no result: HEK cytotox, NPR1 antag, Luciferase inh, 3T3 cytotox)
c1cncc(-c2cc(-c3ccc4cn[nH]c4c3)cn3cncc23)c1	HEK cytotox inconclusive, Luciferase inh inconclusive, 3T3 cytotox inconclusive
Cc1nnc2ccc(N3CCCC(NC(=O)Cc4ccc(F)cc4)C3)nn12 (stereo unspecified)	none (no result: NPR1 antag, Luciferase inh, GPT2 inhibitor)
COc1cccc(-c2cnc3n[nH]c(-c4ccccc4)c3n2)c1	HEK cytotox 56µM, 3T3 cytotox 40µM, GPT2 inhibitor inconclusive
CC1=C[C@@H](CN2C(=O)C(C)=C(C)C2=O)[C@H](C(C)C)C[C@H]1Cc1nc2ccccc2[nH]1	HEK cytotox 22.4µM, NPR1 antag inconclusive, 3T3 cytotox 25.1µM
CCOCCOC1CCN(C(=O)c2cccc(F)c2)CC1	none
O=C(CCc1ccccc1)N1CC(Oc2ccccc2-c2nc(-c3ccccc3)no2)C1	HEK cytotox 40µM, 3T3 cytotox 35µM (no result: NPR1 antag, Luciferase inh)
O=C(Cc1ccc(F)cc1)N1CCN(C(=O)c2cccc(-c3ccccn3)c2)CC1	HEK cytotox inconclusive (no result: NPR1 antag, Luciferase inh)
OCC1(CN2CCCC2)CCN(C/C=C/c2ccccc2)CC1	HEK cytotox 35µM, 3T3 cytotox inconclusive
CCn1cc(C(=O)N2CCCC(C(=O)Nc3cccc(-c4cc5ccccc5[nH]4)c3)C2)cn1 (stereo unspecified)	HEK cytotox 40µM, Luciferase inh inconclusive, 3T3 cytotox inconclusive
CC(C)CN1C(=O)CCc2cc(NC(=O)c3ccc4c(c3)OCO4)ccc21	HEK cytotox 40µM, Luciferase inh inconclusive, 3T3 cytotox inconclusive, GPT2 inhibitor inconclusive
COc1ccc(CCC(=O)N2CCCC(c3nc(-c4ccccc4)no3)CCNC(=O)CC2)cc1 (stereo unspecified)	HEK cytotox 89µM, 3T3 cytotox inconclusive
Cc1cc(C)cc(-c2ccc(CN3CCCC3C(=O)Nc3ccc(F)cc3)cc2)c1 (stereo unspecified)	HEK cytotox inconclusive, 3T3 cytotox inconclusive (no result: NPR1 antag, Luciferase inh)
O=C(NCc1ccccc1)NC[C@H]1Cn2c(-c3ccc(Cl)cc3)cnc2CO1	3T3 cytotox inconclusive
COCc1nncn1C1CCN(S(=O)(=O)c2ccc(Br)s2)CC1	HEK cytotox inconclusive, 3T3 cytotox inconclusive (no result: NPR1 antag, Luciferase inh)
CC1Oc2ccc(NC(=O)c3cccs3)cc2CN(CCc2ccc(F)cc2)C1=O (stereo unspecified)	HEK cytotox inconclusive
Cc1nnc2ccc(N3CCC(NC(=O)c4ccccc4)CC3)nn12	none (no result: NPR1 antag, Luciferase inh, GPT2 inhibitor)
CC1=C[C@@H](CNC(=O)c2ccccn2)[C@H](C(C)C)C[C@H]1CC(=O)N1CCCC1	HEK cytotox inconclusive, 3T3 cytotox 100µM
Oc1ccccc1CN1CC(CNc2cccnc2)C2(C1)CN(c1ccccc1)C2 (stereo unspecified)	HEK cytotox 63µM, 3T3 cytotox inconclusive
Cc1noc2c(-c3cccnc3)cc(-c3cccs3)nc12	HEK cytotox inconclusive, 3T3 cytotox inconclusive
COCCNC(=O)c1cn2cc(-c3ccc(C)cc3)sc2n1	HEK cytotox 100µM, 3T3 cytotox inconclusive (no result: NPR1 antag, Luciferase inh)
CC(=O)Nc1cccc(-c2cc3c(ccn3C)c(C(=O)NCc3cccnc3)n2)c1	HEK cytotox inconclusive, 3T3 cytotox 25µM
c1cc(-c2noc(C3CCOCC3)n2)ccc1OC1CNC1	Luciferase inh inconclusive
Cc1nc(CC2CCN(C(=O)Nc3ccc4c(c3)OCCO4)CC2)n[nH]1	Luciferase inh 45µM
FC(F)(F)c1ccc(CN2CCC3(CC(c4cccnc4)=NO3)C2)cc1 (stereo unspecified)	HEK cytotox inconclusive (no result: NPR1 antag, Luciferase inh)
COc1cccc(-c2cn3cc(C(=O)N4CCOCC4)nc3s2)c1	none (no result: NPR1 antag, Luciferase inh)
CCOc1ccc(-c2cc3c(=O)n(CCNC(=O)c4ccccc4OC)ccn3n2)cc1	HEK cytotox inconclusive, Luciferase inh 16µM
COc1ccccc1-c1cccc(CN2CCCC(C(=O)NCc3cccc(F)c3)C2)c1 (stereo unspecified)	HEK cytotox 12.6µM, 3T3 cytotox inconclusive (no result: NPR1 antag, Luciferase inh)
Cn1cccc1C(=O)NC1CCCN(c2cc(-c3ccc(Cl)cc3)[nH]n2)C1 (stereo unspecified)	HEK cytotox 40µM, Luciferase inh inconclusive, 3T3 cytotox 40µM
Cc1oc(C(C)C)cc1C(=O)N1CC[C@](C)(O)[C@@H](O)C1	none
CCCN(C)c1nccnc1OC1CCN(C(=O)c2ccc(OC)nc2OC)C1 (stereo unspecified)	HEK cytotox inconclusive, Luciferase inh 22.4µM

Compound activity: PubChem BioAssay, National Center for Advancing Translational Sciences (NCATS)
